SMILES strings stand for the structures. This is part of a sample that, as a whole, favours compounds with a hit. Of some 83,000 tested, about 20% had one in any assay.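 Percent growth is the endpoint: 0 to 100 indicates growth inhibition (40 means 60% inhibition), 0 means no net growth, and negative values indicate cell death.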 A number with no mark means an inactive call. The source made the active and inactive calls. The calls were made as follows: active = growth percent below 10; inactive = the rest.

One test relates to LOX IMVI melanoma. The test can be described thus: NCI-60 one-dose screen, 48 h (100 = growth as untreated, 0 = no growth, -100 = all killed). The conditions noted are these: 10 µM unless noted.
Take `O=C(Nc1ccc2c(c1)OCO2)C(=O)c1c[nH]c2cc(F)ccc12`: the growth is 8.88% (active).

Take `O=C(Nc1cccc(-n2cc(-c3ccncc3)c(-c3ccc(Cl)c(O)c3)n2)c1)Nc1cc(C(F)(F)F)cc(C(F)(F)F)c1`: the growth is -94.1% (active).

Regarding `N/C(=N\C(N)=N\c1nc2ccccc2s1)c1ccncc1`, the growth was 55.8%.

For the compound `O=S(=O)(NCCNc1nccc(-c2c(-c3cccc(O)c3)nc3sccn23)n1)c1ccc(F)cc1`, the growth is 38.5%.

As for `CN1C(=O)N(C)C2C1NN=c1s/c(=C\c3cccnc3)c(=O)n12` (stereo not drawn), the growth is 80.1%.

As for `CN1CCN(Cc2ccc(NC(=O)c3cncc(C#Cc4cnc(N)c5ccncc45)c3)cc2C(F)(F)F)CC1`, the growth was -83.9% (active).

`O=C(Nc1ccncc1)C(=O)c1cn(S(=O)(=O)c2ccc(Br)cc2)c2ccccc12`: the growth was 41.6%.

`CN(C)CCCN(c1nc(C(Cl)(Cl)Cl)ns1)c1nc(C(Cl)(Cl)Cl)ns1`: the growth was -31.4% (active).

Consider `COc1ccc(-c2nc3sc(-c4cc(OC)c(OC)c(OC)c4)nn3c2/C=C2/C(=O)Nc3ccc(F)cc32)cc1`, for which the growth is 17.8%.

On to `Cc1ccc(S(=O)(=O)NCCNc2cc(-c3cn(C(C)(C)C)nc3-c3cccc(O)c3)ccn2)cc1`, for which the growth is 47.4%.

With `COc1cccc(/C=C2\Oc3cc(OCCCN4CCCC4)ccc3C2=O)c1`, the growth is 20.6%.

For the compound `COc1ccc(Nc2[nH]n3c(=O)cc(-c4ccccc4)nc3c2C(=O)Nc2ccc(C)cc2)c(OC)c1`, the growth is 87%.

In the case of `Cc1ccc(S(=O)(=O)c2nc(-c3ccccc3)oc2S(C)(=O)=O)cc1`, the growth is -32.7% (active).

As for `O=[N+]([O-])c1cccc(-c2nc3sccn3c2-c2ccnc(NCCCNS(=O)(=O)c3ccc(Cl)cc3)n2)c1`, the growth was 35.4%.

In the case of `CCC(=O)Oc1ccc(/C(=C(/C)Cc2cccc(OC)c2)c2ccc(OCCN(C)C)cc2)cc1`, the growth is 73.4%.

Consider `COc1ccc(N2CCN(Cc3cc(C(=O)/C=C/c4c[nH]c5ccccc45)ccc3O)CC2)cc1`, for which the growth was 97.2%.

Turning to `COc1ccc(-c2nc(/C=C3/C(=O)Nc4ccc(F)cc43)c3ccccn23)cc1`, the growth was 92.7%.

Turning to `CCN(CC)c1ccc(/C=C2\Oc3ccc(O)c(I)c3C2=O)cc1`, the growth is 34.2%.

On to `N[C@H]1CN(C(=O)c2cc3cc(Br)c(F)c(F)c3[nH]2)C[C@@H]1O`, for which the growth was 89.6%.

For `COc1ccc(/C=C\c2cc(OC)c(OC)c(OC)c2)cc1OC(=O)c1cccc(Cn2cc(CCOC(=O)c3cccc(Cn4nnc5c4C(=O)c4ccccc4C5=O)c3)nn2)c1`, the growth is 21.2%.

For `N[C@@H]1CCN(C(=O)c2cc3cc(Cl)c(F)c(F)c3[nH]2)C1`, the growth is 84%.

For `CC(C)(C)Nc1c(-c2cccs2)nc2ncccn12`, the growth is 98.5%.

Regarding `O=C1/C(=C/c2ccccc2)Oc2ccc(O)c(I)c21`, the growth is 93.8%.

As for `COc1ccc(OC)c(/C=C2\Oc3cc(OCCCN4CCCC4)ccc3C2=O)c1`, the growth is 12%.

Consider `COc1ccc(S(=O)(=O)Nc2cc(/C=C\c3cc(OC)c(OC)c(OC)c3)cc(OC)c2OC)cc1`, for which the growth was 21.5%.

As for `COc1ccc(/C=C2\Oc3cc(OCCCN4CCCC4)ccc3C2=O)cc1`, the growth was 13.3%.

`FC(F)(F)c1ccccc1-c1cn2c(ccc3ccccc32)n1`: the growth was 74.5%.

For `Cc1nn(-c2ccc(Cl)cc2)c2ncnc(N/N=C/c3cccc([N+](=O)[O-])c3)c12`, the growth was 93.4%.

In the case of `c1ccc(Nc2nc(Nc3ccccc3)nc(Nc3ccccc3)n2)cc1`, the growth was 82.7%.

As for `COc1ccc(-c2nc(N3CCCC3=O)sc2Br)cc1OC`, the growth was 100%.

`NC1N=C(SCC(=O)N2CCN(c3cc4c(cc3F)c(=O)c(C(=O)O)cn4C3CC3)CC2)NC(=O)/C1=C/c1ccc(Cl)cc1` (stereo not drawn): the growth was 102%.

Regarding `Clc1ccc(-c2nc3ccccc3s2)cc1Cl`, the growth was 88.4%.

`O=C(NS(=O)(=O)c1ccc2ccccc2c1)n1cc(-c2ccncc2)c(-c2ccc(Cl)c(O)c2)n1`: the growth is 49.9%.

In the case of `O=C(O)/C=C/C(=O)c1ccc(Cl)cc1`, the growth was 105%.

With `CCCCN(CCCC)C(=O)CC`, the growth was 104%.

`O=c1c2sc3ncccc3c2nnn1-c1ccccc1`: the growth was 104%.

Regarding `COc1ccc(/C=C2\Oc3cc(OCCCN4CCCC4)ccc3C2=O)c(OC)c1`, the growth was -27.7% (active).

As to `CCCCN(CCCC)c1ccc(C(=N)c2ccc(N(CCCC)CCCC)cc2)cc1`, the growth was -97.2% (active).

For `CN1C(=O)N(C)C2C1NN=c1s/c(=C\C=C\c3ccccc3)c(=O)n12` (stereo not drawn), the growth is 46.4%.

For a further test, the system named is SK-MEL-28 melanoma. The test is described as above. The conditions noted are these: 10 µM unless noted.
Turning to `O=C(Nc1ccc2c(c1)OCO2)C(=O)c1c[nH]c2cc(F)ccc12`, the growth is 30.7%.

For the compound `O=C(Nc1cccc(-n2cc(-c3ccncc3)c(-c3ccc(Cl)c(O)c3)n2)c1)Nc1cc(C(F)(F)F)cc(C(F)(F)F)c1`, the growth is -62.4% (active).

As to `N/C(=N\C(N)=N\c1nc2ccccc2s1)c1ccncc1`, the growth was 66.9%.

As to `O=S(=O)(NCCNc1nccc(-c2c(-c3cccc(O)c3)nc3sccn23)n1)c1ccc(F)cc1`, the growth is 43.5%.

With `CN1C(=O)N(C)C2C1NN=c1s/c(=C\c3cccnc3)c(=O)n12` (stereo not drawn), the growth was 81.5%.

In the case of `CN1CCN(Cc2ccc(NC(=O)c3cncc(C#Cc4cnc(N)c5ccncc45)c3)cc2C(F)(F)F)CC1`, the growth was -3.08% (active).

Turning to `O=C(Nc1ccncc1)C(=O)c1cn(S(=O)(=O)c2ccc(Br)cc2)c2ccccc12`, the growth is 60.6%.

On to `CN(C)CCCN(c1nc(C(Cl)(Cl)Cl)ns1)c1nc(C(Cl)(Cl)Cl)ns1`, for which the growth is 51.9%.

Take `COc1ccc(-c2nc3sc(-c4cc(OC)c(OC)c(OC)c4)nn3c2/C=C2/C(=O)Nc3ccc(F)cc32)cc1`: the growth is -72.8% (active).

As for `Cc1ccc(S(=O)(=O)NCCNc2cc(-c3cn(C(C)(C)C)nc3-c3cccc(O)c3)ccn2)cc1`, the growth was 57.7%.

Regarding `COc1cccc(/C=C2\Oc3cc(OCCCN4CCCC4)ccc3C2=O)c1`, the growth is 100%.

Regarding `COc1ccc(Nc2[nH]n3c(=O)cc(-c4ccccc4)nc3c2C(=O)Nc2ccc(C)cc2)c(OC)c1`, the growth was 95%.

Regarding `Cc1ccc(S(=O)(=O)c2nc(-c3ccccc3)oc2S(C)(=O)=O)cc1`, the growth was 62.6%.

As for `O=[N+]([O-])c1cccc(-c2nc3sccn3c2-c2ccnc(NCCCNS(=O)(=O)c3ccc(Cl)cc3)n2)c1`, the growth is 66%.

Regarding `CCC(=O)Oc1ccc(/C(=C(/C)Cc2cccc(OC)c2)c2ccc(OCCN(C)C)cc2)cc1`, the growth was 110%.

Regarding `COc1ccc(N2CCN(Cc3cc(C(=O)/C=C/c4c[nH]c5ccccc45)ccc3O)CC2)cc1`, the growth was 110%.

On to `COc1ccc(-c2nc(/C=C3/C(=O)Nc4ccc(F)cc43)c3ccccn23)cc1`, for which the growth was 105%.

In the case of `CCN(CC)c1ccc(/C=C2\Oc3ccc(O)c(I)c3C2=O)cc1`, the growth was 74.3%.

Consider `N[C@H]1CN(C(=O)c2cc3cc(Br)c(F)c(F)c3[nH]2)C[C@@H]1O`, for which the growth was 106%.

On to `COc1ccc(/C=C\c2cc(OC)c(OC)c(OC)c2)cc1OC(=O)c1cccc(Cn2cc(CCOC(=O)c3cccc(Cn4nnc5c4C(=O)c4ccccc4C5=O)c3)nn2)c1`, for which the growth was 58%.

With `N[C@@H]1CCN(C(=O)c2cc3cc(Cl)c(F)c(F)c3[nH]2)C1`, the growth was 105%.

For `CC(C)(C)Nc1c(-c2cccs2)nc2ncccn12`, the growth is 113%.

On to `O=C1/C(=C/c2ccccc2)Oc2ccc(O)c(I)c21`, for which the growth is 112%.

For the compound `COc1ccc(OC)c(/C=C2\Oc3cc(OCCCN4CCCC4)ccc3C2=O)c1`, the growth was 87.4%.

`COc1ccc(S(=O)(=O)Nc2cc(/C=C\c3cc(OC)c(OC)c(OC)c3)cc(OC)c2OC)cc1`: the growth is 67.8%.

Regarding `COc1ccc(/C=C2\Oc3cc(OCCCN4CCCC4)ccc3C2=O)cc1`, the growth is 103%.

`FC(F)(F)c1ccccc1-c1cn2c(ccc3ccccc32)n1`: the growth was 81.8%.

Turning to `Cc1nn(-c2ccc(Cl)cc2)c2ncnc(N/N=C/c3cccc([N+](=O)[O-])c3)c12`, the growth is 105%.

With `c1ccc(Nc2nc(Nc3ccccc3)nc(Nc3ccccc3)n2)cc1`, the growth was 79%.

As to `COc1ccc(-c2nc(N3CCCC3=O)sc2Br)cc1OC`, the growth was 102%.

As to `NC1N=C(SCC(=O)N2CCN(c3cc4c(cc3F)c(=O)c(C(=O)O)cn4C3CC3)CC2)NC(=O)/C1=C/c1ccc(Cl)cc1` (stereo not drawn), the growth was 110%.

For `Clc1ccc(-c2nc3ccccc3s2)cc1Cl`, the growth is 106%.

As to `O=C(NS(=O)(=O)c1ccc2ccccc2c1)n1cc(-c2ccncc2)c(-c2ccc(Cl)c(O)c2)n1`, the growth was 54.6%.

As for `O=C(O)/C=C/C(=O)c1ccc(Cl)cc1`, the growth is 115%.

Consider `CCCCN(CCCC)C(=O)CC`, for which the growth was 114%.

Take `O=c1c2sc3ncccc3c2nnn1-c1ccccc1`: the growth was 109%.

As to `COc1ccc(/C=C2\Oc3cc(OCCCN4CCCC4)ccc3C2=O)c(OC)c1`, the growth is 105%.

As to `CCCCN(CCCC)c1ccc(C(=N)c2ccc(N(CCCC)CCCC)cc2)cc1`, the growth was 9.39% (active).

For `CN1C(=O)N(C)C2C1NN=c1s/c(=C\C=C\c3ccccc3)c(=O)n12` (stereo not drawn), the growth was 68.4%.
